The supplement of paper PMC6555819

What was measured:
Test in all cases: PBM binding z-score (relative to random genomic background probes); higher = stronger binding; sequences stand for … in GC…GCGATTGACAGCGTAGAATGAAGG
[1] = tested on: RARb homodimer (NR concentration 270 nM)
Procedure, shortened: (§1)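 Scanned fluorescence from custom Agilent 4×180K protein-binding microarrays was regression-normalized. Binding z-scores use random background probes as reference. Ligand-free nuclear receptor dimers were incubated on the arrays for 1 h and detected with antibodies against each partner (one per run).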

[2] = tested on: RARg:RXRa (NR concentration 270 nM, RXRa partner concentration 90 nM)
Procedure, shortened: as §1

[3] = tested on: RARg homodimer (NR concentration 270 nM)
Procedure, shortened: as §1

[4] = tested on: RXRa DBDmut IVT, anti-RXR (DBD mutation: RXRa K156A/R161A, NR concentration 90 nM)
Procedure, shortened: as §1

[5] = tested on: RXRa homodimer (NR concentration 180 nM)
Procedure, shortened: as §1

[6] = tested on: THRa:RXRa (NR concentration 90 nM, RXRa partner concentration 90 nM)
Procedure, shortened: as §1

[7] = tested on: THRa homodimer (NR concentration 90 nM)
Procedure, shortened: as §1

[8] = tested on: VDR homodimer (NR concentration 270 nM)
Procedure, shortened: as §1

Sequence	PBM binding z-score [1]	PBM binding z-score [2]	PBM binding z-score [3]	PBM binding z-score [4]	PBM binding z-score [5]	PBM binding z-score [6]	PBM binding z-score [7]	PBM binding z-score [8]
GGAACGAGGGCAAAGTTGATAGTATCTGTCGACG	1.24	2.08	1.84	2.59	1.68	1.36	0.0529	1.64
GCAGACTGGTGAAACGCAGGTAACTCAGGGTGGC	-1.13	-0.789	-0.946	-1.05	-0.735	0.213	-0.648	-1.15
TCATGTAGATCAGCAGGTTAAGAAAGCTGGCCAA	-0.0199	-0.0908	-0.0942	0.626	0.381	0.195	-0.553	-0.749
TAGCATAGGTCATTCAGGGGCCAGTATAGAAAGC	3.72	7.38	5.09	1.83	5.02	3.87	-0.317	0.876
TCATATAGGTAAACAGATGAAAGTCCGTAAGTTA	0.099	0.636	0.431	1.38	0.703	0.419	-0.0722	0.455
AGTCAAAGTTCACAAGGTAACGTAAGATTCAGCT	3.97	5.73	6.02	4.32	4.74	3.06	0.961	3.66
GCTTACGGGTCAAAGGTTATAGCGTGAATAGAAT	3.29	6.87	4.52	2.22	9.28	3.83	0.134	1.44
CCTATTAGTTGACCATAAGGGCAACTGAAGCTCG	2.04	1.5	1.31	0.724	0.69	1.99	1.28	0.824
TAGCCTAGGTCAGCTCGGGCCAGTATACGCTATA	2.59	3.06	4.25	-0.297	1.54	4.27	0.31	-0.788
ACTTACGCGTCAACGAGGTTATAGCACGCGTATA	0.406	0.413	0.22	0.579	1.09	1.52	0.379	0.536
CGAACTAGGTAAGAACAGGACAGTGAAGGATGAT	-0.183	0.0419	0.345	-0.391	-0.0524	0.664	-0.177	-0.504
CCTACTGGGCCATCCAGAGGTCATTGATCATATG	4.32	4.63	3.39	0.256	3.69	3.29	1.41	3.33
GAAACAGGGTCAGCTAGAGGCCAGAGTATGGAAA	3.26	6.78	4.43	1.52	4.28	3.13	0.117	0.821
ATATCTAGGTTATCGGGTCATTCAGTTTGCGCAT	3.52	3.54	2.81	1.81	3.51	3.67	3.5	4.19
AGATTGAGGTTATACGTAGATCAGGGAAGAAAGT	0.842	1.71	0.96	1.28	2.2	2.24	0.943	0.908
TAGCCTAGGTCAGGCGGGCCAGTATAGTGTCGGC	2.21	2.75	3.45	-1.1	1.3	1.86	-0.0587	-0.674
CCTTACGGGTAACTGACAGGTTATAGCATTTGGA	0.321	0.742	0.501	0.0265	0.525	0.456	-0.293	-0.157
CGAACTAGGTCAAGGACAATGAATCTCCGCACGC	3.13	3.87	4.64	1.52	2.78	3.12	2.15	0.633
CATGCTAGGTCATGGTCAGCTAATCTACAGTATG	3.06	3.95	4.67	1.74	3.06	2.87	1.06	0.15

Sequence	PBM binding z-score [1]	PBM binding z-score [2]	PBM binding z-score [3]	PBM binding z-score [4]	PBM binding z-score [5]	PBM binding z-score [6]	PBM binding z-score [7]	PBM binding z-score [8]
GCTAGTTGGTAAGTAAAAGGTCACACACCGGTCG	5.2	4.96	4.06	0.677	4.99	3.48	1.73	1.63
ATCGAAAGGACGAGGTGAGTATAGAGAAAGGGAA	0.703	0.958	1.48	-0.386	0.312	1.27	0.739	0.284
TCTTGTAGATCATTAGAGGTTAAGAAAGTGCGCT	1.19	0.881	0.586	0.77	1.42	2.67	-0.124	0.446
CGTCCAAGGACAGAGAGGTCAGTGAATGCCGAGT	4	3.21	3.98	1.29	2.11	3.27	1.69	2.7
TCTTGTACATCAAAGGTTAAGAAAGCCGAAGCCT	1.84	1.84	1.06	1.09	2.7	1.48	-0.039	0.246
GGAAAGAGGGCATTCGAGTTGATAGCATGGCGAT	1.42	1.81	1.82	2.67	1.32	3.61	-0.358	2.71
ATCTCTAGGTAAAGGTTCAGTGAATCCCGAGGAT	1.24	1.03	1.05	0.869	1.01	1.1	0.351	1.99
AGAACGAGGGCACGTTGAGTTGATAGCAGAGTAG	1.28	1.84	1.95	1.8	1.36	1.82	0.141	2.13
GCTAGTTGGTTAGTAAAAGGTCACACACCGGTCG	4.86	4.87	4.08	0.675	5.33	3.66	2.08	1.85
GCTCCGAGGACAAGGTCAGAGCTTTGTCCGTAGA	3.24	3.01	3.47	1.05	2.25	3.55	2.3	0.674
CGTCAAAGTTCAACTAAGGTAACGTCAAGCACGC	4.4	5.96	6.81	4.8	4.81	5.05	1.86	3.9
GGAACAAGGGCATTCGAGTTGATAGCATGGCGAT	1.12	1.21	1.36	2.48	0.917	3.16	-0.205	2.39
CCTACTAGGTCAATGGTCAGCTAAAGCAGCTCGC	3.28	3.39	4.16	1.71	2.26	2.47	0.868	0.437
GAAGACAGGTGAAACGCAGGTAACTCAGGGTGGC	0.467	0.851	0.0189	-0.671	0.66	1.49	-0.0479	-0.373
CCTAGCAGGACAGGGTCACTCAAGCATTTCGCTT	2.77	3.14	2.23	1.06	3.54	3.19	1.44	1.5
AGGATGAGGTTATACGTAGATCAGGGAAGAAAGT	1.66	1.85	1.16	1.66	2.27	2.39	1.27	1.08
CCTCGGAGGACAATAGGAGGTCAGAGCTGCCAGA	3.18	2.71	2.63	-0.00493	1.64	2.43	0.711	0.843
GCGACTGGGGCAAAGCAGGATACCATAAGGTTGG	0.194	0.19	0.556	-0.369	0.0149	2.27	-0.419	-0.417
ACTATTAGTTGAGACGAGGGAAACCGATAGGTTG	-0.559	0.157	0.307	0.505	0.0988	0.35	-0.716	0.415

Sequence	PBM binding z-score [1]	PBM binding z-score [2]	PBM binding z-score [3]	PBM binding z-score [4]	PBM binding z-score [5]	PBM binding z-score [6]	PBM binding z-score [7]	PBM binding z-score [8]
AGAACGAGGGCAATGAGGTGATAGCACGGGTGGC	1.58	1.49	1.52	1.37	1.04	2.46	0.988	1.57
ATCTCTAGGTAAGACTCAGTTCACTGAAGAACGC	0.746	0.678	0.541	0.822	0.497	1.29	0.792	2.32
GCTCGGTGGACAAGGTCAGAGCTTTGTCCGTAGA	2.7	2.44	2.14	0.246	1.96	2.48	1.14	0.24
GCTGCTAGGTCAGCTGATGGTCAGCTAAAGCTCG	2.88	3.97	4.38	0.423	0.813	1.83	-0.0581	-1.09
CCGACTGGGGCAAAGGTTACCATCCTCAGTACGA	2.19	3.56	1.56	-0.109	4.04	1.77	-0.0864	-0.138
CCTTACGGGTCACGAGGTTCTAGCACGACGAGCG	3.27	5.61	5.78	1.49	6.58	3.25	0.28	1.86
GCATATAGGTAACACAAGGTGAAAGTCCGATTGT	1.15	0.82	0.784	0.286	0.938	4.19	0.843	0.00161
GCGACTGGGGCAAAGCAGGTTACCCTAAGGTTGG	0.988	0.329	0.427	-0.421	0.394	2.85	0.12	-0.641
ATATGTAGGTTAGCTGGGGTCATTCAAACTAGGC	4.02	4.22	3.15	2.15	5.57	5.16	3.52	5.71
CCGAATAGGTTATGGGGCATTCAGGCAACGGTGA	1.11	1.06	0.917	0.132	1.31	0.696	-0.0047	-0.175
CGAACTAGGTCATCCAGGATAGTGAATACATTGA	3.03	3.82	4.37	2.18	2.75	3.26	1.49	0.935
CGTCAGAGTTCAAGGTAACGTAACAGAAAGCAGC	3.02	4.6	5.3	4.91	4.35	2.74	1.04	4.53
CGTCCAAGGTCAGAGAGGTCCGTGAATGCCGAGT	3.81	4.45	5.28	2.56	3.48	3.5	1.77	2.04
TAGCCTGGGTCATTGGGCCAGTATAGTACGCATC	2.47	3.67	3.47	0.363	3.04	1.99	-0.547	0.472
CGAATTAGGTCAAGGACAGTGAATCTCCGCACGC	3.29	3.94	4.46	1.46	2.97	3.53	2.81	0.373
TCTGCTAGGTCAGTGGGTCAGCTAACGAGCTGCC	3.84	3.92	4.5	0.404	2.23	1.94	0.337	-0.31
CCGACTGGGGCAGGAAGGTTACCATACCATCCGG	1.15	0.592	0.687	-1.31	0.585	0.142	-0.486	-0.24
TCTCGTAGATCAATAGAGGTTAAGAAAGTGCGCT	0.966	0.48	0.249	0.754	1.19	2.07	-0.641	0.163
